# 697 NFkB inh – inhibitors of PMA/ionomycin-induced NF-kB reporter, 697 cells, primary screen, B-cell NF-kB inhibitor project, cell-based, luminescence, uHTS; 330,000 tested, 0.33% active; AID 435022, 2010; inhibition, % at 4 µM; 697 B-cell NF-kB luciferase reporter, 16 h; in the data active means inhibition above about 35%
# Gli-Sufu antag – Gli-Sufu pathway antagonists, primary screen, luciferase luminescence, Sufu-KO-LIGHT cells, uHTS; 340,000 tested, 0.74% active; inhibition, % at 5 µM; Sufu-KO-LIGHT fibroblasts, Gli luciferase reporter luminescence;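 active means inhibition above about 55%, limit read from the data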;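 further: 0% = DMSO-treated cells and 100% = wells with medium but no cells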
# aSyn UTR inh – MLPCN primary screen, SNCA 5' untranslated region. inhibition, % (tested at 7.5 µM). alpha-synuclein 5'UTR reporter, inhibitor activity. 300,000 tested, 0.82% active; in the data active means inhibition above about 60%; inconclusive means no clear call, values can overlap the other calls;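 further: H4 neuroglioblastoma cells stably carrying SNCA 5'UTR luciferase fusion; 0% = DMSO wells and 100% = positive control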
# CSC inhib – cancer stem cell viability inhibitors, primary screen, luminescence. cancer stem cell-like cells viability. 300,000 tested, 1.1% active. inhibition, % at 7.5 µM; in the data active means inhibition above about 75%; inconclusive means no clear call, values can overlap the other calls; tested in HMLE shEcad cells
# Jurkat NFkB inh – inhibitors of induced NF-kB luciferase reporter, primary screen, TCR NF-kB activation inhibitor project, cell-based, luminescence, uHTS; Jurkat, PMA/ionomycin-induced NF-kB luciferase reporter; inhibition, % at 4 µM; 330,000 tested, 0.53% active; AID 435003, 2010; in the data active means inhibition above about 50%
# Mdm2 MdmX PPI – inhibitors of human Mdm2-MdmX association, primary screen, cell-based, luminescence, split luciferase, SaOS-2, uHTS; SaOS-2 split-luciferase Mdm2/MdmX complementation; inhibition, % at 8 µM; 330,000 tested, 3% active; AID 485346, 2010;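 active means inhibition of at least 50% at 8 µM in the primary screen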
# Target sequence (O15151 whole entry, looked up): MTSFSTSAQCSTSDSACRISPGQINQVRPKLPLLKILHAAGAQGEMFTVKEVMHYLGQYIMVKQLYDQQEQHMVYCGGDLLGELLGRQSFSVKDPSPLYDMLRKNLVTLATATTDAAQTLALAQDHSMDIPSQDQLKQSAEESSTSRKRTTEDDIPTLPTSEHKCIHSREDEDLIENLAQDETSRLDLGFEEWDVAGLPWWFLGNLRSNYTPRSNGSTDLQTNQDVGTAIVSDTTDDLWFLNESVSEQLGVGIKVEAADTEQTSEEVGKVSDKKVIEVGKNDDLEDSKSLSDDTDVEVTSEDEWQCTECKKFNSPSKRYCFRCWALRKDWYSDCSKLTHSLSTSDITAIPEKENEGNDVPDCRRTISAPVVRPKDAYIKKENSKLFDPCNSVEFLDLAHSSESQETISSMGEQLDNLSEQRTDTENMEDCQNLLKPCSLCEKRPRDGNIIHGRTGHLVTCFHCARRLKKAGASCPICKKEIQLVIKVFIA
# Target sequence (Q00987 whole entry, looked up): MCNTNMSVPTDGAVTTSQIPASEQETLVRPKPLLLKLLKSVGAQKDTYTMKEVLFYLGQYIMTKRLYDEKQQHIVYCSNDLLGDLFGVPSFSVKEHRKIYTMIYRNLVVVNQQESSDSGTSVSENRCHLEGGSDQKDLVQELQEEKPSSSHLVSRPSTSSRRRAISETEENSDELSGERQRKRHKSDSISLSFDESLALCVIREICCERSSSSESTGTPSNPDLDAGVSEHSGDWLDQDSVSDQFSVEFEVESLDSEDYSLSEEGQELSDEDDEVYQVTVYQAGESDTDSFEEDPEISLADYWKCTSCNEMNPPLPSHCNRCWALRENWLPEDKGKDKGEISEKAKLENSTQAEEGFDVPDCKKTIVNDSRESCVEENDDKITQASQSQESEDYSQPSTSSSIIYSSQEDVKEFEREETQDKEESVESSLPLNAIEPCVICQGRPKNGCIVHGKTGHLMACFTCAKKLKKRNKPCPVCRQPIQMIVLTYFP
# Numbers without * were called inactive; u = inconclusive; x = no result shown. Hits are enriched below; roughly 4.5% of the tested compounds scored in any of these assays.
SMILES,697 NFkB inh,Gli-Sufu antag,aSyn UTR inh,CSC inhib,Jurkat NFkB inh,Mdm2 MdmX PPI
COc1ccc(Nc2nc(-c3cccs3)nc3ccccc23)cc1,11,1,0,78*,-6,29
CC1(C)OC(C(O)(c2ccccc2)c2ccccc2)[C@@H](C(O)(c2ccccc2)c2ccccc2)O1 (stereo partly drawn),x,-25,13,108*,x,x
COc1cc(N(C)C)ccc1C=c1c2ccccc2n2c1cc(-c1ccccc1)[n+]2C,x,91*,x,x,x,x
O=C(O)Cc1c(C(=O)O)[nH]c2ccc(C(=O)O)cc12,-7,2,-9,-9,8,19
COc1ccccc1N1CCN(Cc2cc(=O)c(OCC(=O)NC3CCCC3)co2)CC1,5,1,-1,-4,13,5
COc1cc(NC(=O)Cn2ncc(Cl)c(Cl)c2=O)c(C)cc1[N+](=O)[O-],x,10,121*,x,x,x
CCOC(=O)C(=O)Nc1nc(-c2ccc3c(c2)CCN3C(=O)C2CC2)c(C)s1,-1,-11,-76,-2,-35,-4
COc1ccc(C2=C(C)C(N3CCN(C(=O)c4ccco4)CC3)=NS2(=O)=O)cc1,0,-14,10,-12,18,-7
COc1cccc(CNC(=O)c2ccc(CS(=O)c3ccccc3)o2)c1 (stereo not drawn),-20,-12,6,-9,-8,20
Cc1ccc(S(=O)(=O)/N=C2/C=C(Sc3ncn[nH]3)C(=O)c3ccccc32)cc1,x,22,x,107*,x,x
COc1cc(C2CC(=O)Oc3cc4c(cc32)OCO4)cc(OC)c1OC (stereo not drawn),-5,-9,x,x,x,11
O=C(Nc1ccc(C(F)(F)F)cc1)N1CCN(c2ccnc3cc(Cl)ccc23)CC1,-12,30,22,89*,18,14
Cc1ccc(Cl)cc1N1CCN(C(CC(C)C)c2nnnn2CC2CCCO2)CC1 (stereo not drawn),8,17,-15,101*,22,24
O=C(O)CCCc1ccc2c(c1)CCc1ccccc1-2,26,13,109*,8,26,25
CCn1ccc(=N)cc1,7,3,1,-2,10,4
CC(=O)c1cc(C#N)c(SCc2ccccc2C#N)nc1C,2,-3,-97,34,6,39
Cc1ccc(Cl)c2c1NC(=O)C2=O,5,-1,x,x,-2,3
CCOC(=O)N1CCN(S(=O)(=O)c2ccc(C(=O)Nc3nnc(C4CC4)o3)cc2)CC1,-12,4,7,6,-10,9
CCN(CCO)c1ccc(N=Nc2cc(C)[nH]n2)cc1,-87,-4,102*,-9,-23,26
CCN1C/C(=C/c2ccc(N3CCOCC3)cc2)C(=O)/C(=C/c2ccc(N3CCOCC3)cc2)C1,x,6,-412,103*,x,x
O=C(NNC(=O)C1[C@H]2CCCC[C@@H]12)NC1CCCCC1 (stereo partly drawn),-2,-4,-16,-3,-1,2
Cc1ccc(C(=O)N/C(=C\c2cccs2)C(=O)NCC2CCCO2)cc1C (stereo not drawn),6,0,-26,-11,5,-4
Cc1ccc(O)c(CNc2ccc(S(=O)(=O)Nc3nccs3)cc2)c1,-4,-32,0,6,6,22
O=C1C=C(c2ccc(F)cc2OCc2ccccc2)C[C@@H](c2ccc(F)cc2)C1,-11,3,x,93*,3,13
CC(C)CCN(C(=O)c1cc(=O)[nH]c2ccccc12)c1c(N)n(Cc2ccccc2)c(=O)[nH]c1=O,19,5,x,-12,11,13
SMILES,697 NFkB inh,Gli-Sufu antag,aSyn UTR inh,CSC inhib,Jurkat NFkB inh,Mdm2 MdmX PPI
Cc1nnc(-c2ccc(Oc3ccc(Br)cc3)c([N+](=O)[O-])c2)o1,-11,x,-2,139*,-14,3
Cc1ccc(C(=O)Nc2ccc(N3CCN(C)CC3)cc2)cc1,-86,-27,-88,-8,-91,-44
COc1cccc(/C=N/N=C(\N)c2nonc2N)c1O,-91,-41,-105,-2,-10,-19
CC1(C)CCC[C@]2(C)[C@H]3Cc4cc(O)ccc4O[C@]3(C)CC[C@@H]12,3,24,x,130*,-3,23
CCN(CC)C(=S)SC1CCCCN(C(=O)c2ccccc2)C1=O (stereo not drawn),3,-1,-5,-13,8,-6
CC(=O)N(c1ccc(Cl)cc1)c1cn(C(C)=O)c2ccccc12,9,-41,-14,11,-2,-1
CC(C)(C)c1cc(CSC(=S)NC2CCS(=O)(=O)C2)c(Br)c(C(C)(C)C)c1 (stereo not drawn),-33,39,-20,97*,0,18
COc1ccc(CN(C)CC(=O)Nc2cc3oc4ccccc4c3cc2OC)c(OC)c1,20,0,5,84*,-18,25
Fc1ccc(Oc2nc(-c3ccccc3)nnc2C(F)(F)F)cc1,-40,-5,-4,18,-43,-10
OC(c1ccccc1)c1nccc2ccccc12 (stereo not drawn),6,-3,2,-15,-9,16
CC(C)c1ccc(NC(=O)c2cc(S(=O)(=O)NCC3COc4ccccc4O3)ccc2F)cc1 (stereo not drawn),-4,8,8,123*,11,26
CC(=O)Nc1ccc(OCC(O)Cn2c3ccccc3c3ccccc32)c(C)c1 (stereo not drawn),-33,1,19,78*,11,49
O=C(CNC(=O)c1ccc(Br)o1)Nc1cccc(S(=O)(=O)N2CCOCC2)c1,10,4,-7,-19,17,23
CN(CCc1cnn(C)c1)Cc1cn[nH]c1-c1ccc(-c2ccccc2)cc1,-20,14,-84,-8,-18,23
O=C(NCCN1CCCC1)c1ccc(Cn2c(=S)[nH]c3cc4c(cc3c2=O)OCO4)cc1,12,13,28,-4,-26,-3
Cc1ccccc1N1CCN(c2ccc(NC(=O)C3CCCCC3C(=O)O)cc2)CC1 (stereo not drawn),1,4,16,79*,-10,0
O=C(C1CCCN1S(=O)(=O)c1ccc(Cl)cc1)N1CCCCC1 (stereo not drawn),20,-2,10,-9,8,-6
Cc1cccc(OCCNc2cc(N3CCN(C)CC3)ccc2[N+](=O)[O-])c1,-4,1,-15,80*,-1,-5
CCOC(=O)C1(Cc2ccc(Cl)cc2)CCN(C(C)Cc2ccc(O)c(OC)c2)CC1 (stereo not drawn),-21,72*,-9,6,45,10
FC(F)(F)c1cc(-c2ccc(Cl)cc2)nc(NCc2cccnc2)n1,10,5,33,77*,14,16
O=C(Nc1ccc(NC(=S)NC(=O)c2ccccc2Cl)cc1)c1cccc(Cl)c1,-47,-4,-32,79*,19,17
O=c1/c(=C\c2cccn2-c2ccccc2)sc2nc3ccccc3n12,x,-7,x,x,x,x
CC(C)Oc1ccc(C(=O)Nc2nnc(SCC(=O)N3CCOCC3)s2)cc1,-96,-65,98*,1,19,3
COC(=O)[C@]1(Cc2ccccc2)N[C@H](c2ccc(-c3cccc(Cl)c3)c(OC)c2)[C@@H]2C(=O)N(C)C(=O)[C@@H]21,x,28,x,x,x,x

# Screens as filed in PubChem.
